The results in this text go back to PubChem BioAssay AID1159583 (ICCB-Longwood Screening Facility, Harvard Medical School, 2016).

Where “and” joins values, the source holds several entries; their conditions need not be identical. Identical values can stand only once. Screen size: about 300,000 compounds; about 310 (0.1%) were called active. This is one part of a sample in which actives are shown more often than they occur. No stated cut-off is given here; in the data, active means fluorescence inhibition mostly above about 23% (no sharp cut-off); inactive means mostly below about 17%.

The nature of the assay: hypoxia reporter signal reduction in M. tuberculosis – fluorescence, absorbance growth readout, primary screen (AID 1159583). The conditions noted are these: M. tuberculosis hypoxia-regulated fluorescent reporter, stronger effect = higher value, concentration not given here; growth inhibition: measured here: M. tuberculosis growth (absorbance).
`Cc1ccccc1CN1C(Cc2ccccc2)COCCS1(=O)=O` (configuration not stated): the fluorescence inhibition is 6.62% (inactive) and the growth inhibition was 4.01%.

On to `CCOC(=O)c1cc(C)sc1N=CC1C(=O)CC(C)(C)CC1=O`, for which the fluorescence inhibition is 5.08% (inactive) and the growth inhibition came out at 4.24%.

With `CC(Cc1ccccc1)=NNC(=O)CNC(=O)c1cccc(Br)c1`, the fluorescence inhibition is -10% (inactive) and the growth inhibition was -2.78%.

On to `CC(=NNC(=S)Nc1ccccc1)c1ccc2c(c1)OCO2`, for which the fluorescence inhibition was 4.36% (inactive) and the growth inhibition stood at -7.15%.

Turning to `Oc1ccccc1C=NNc1cccc2cccnc12`, the fluorescence inhibition was 2.03% (inactive) and the growth inhibition was 5%.

`CC(=NNC(=O)c1ccc(CSc2nncn2C)cc1)c1ccc(Cl)cc1`: the fluorescence inhibition is -0.114% (inactive) and the growth inhibition came out at 4.72%.

Take `O=C(Cc1cccs1)NN=C/C=C/c1ccco1`: the fluorescence inhibition is 8.6% (inactive) and the growth inhibition is 14.2%.

Regarding `CC=CC=CC(=O)Nc1cccc(C2=NOC3(C2)CC(C(N)=O)N(C(=O)c2ccccc2C(=O)c2ccccc2)C3)c1` (configuration not stated), the fluorescence inhibition is -0.767% (inactive) and the growth inhibition was 8.5%.

With `O=C(NN=Cc1ccccc1)C(O)c1ccccc1` (configuration not stated), the fluorescence inhibition was -2.65% (inactive) and the growth inhibition came to -6.95%.

For `Nc1nonc1C(=O)NN=Cc1ccc([N+](=O)[O-])o1`, the fluorescence inhibition was 52.4% (active) and the growth inhibition was determined as 31.3%.

With `NC(Cc1cccc2ccccc12)=NOC(=O)Cc1cccs1`, the fluorescence inhibition is 2.6% (inactive) and the growth inhibition is 4.27%.

As to `CCOC(=O)NN=CC=Cc1ccco1`, the fluorescence inhibition is 5.07% (inactive) and the growth inhibition came out at 6.05%.

Consider `Cc1cc(SCC(=O)NN=Cc2ccccc2C(=O)O)c(C)cc1Br`, for which the fluorescence inhibition is 0.764% (inactive) and the growth inhibition turned out to be -1.84%.

For the compound `CC(=NNC(=O)c1cc(-c2cccnc2)nc2ccccc12)c1ccc(O)cc1O`, the fluorescence inhibition was 2.22% (inactive) and the growth inhibition was 2.87%.

`O=C(NN=Cc1ccccn1)c1cc(-c2ccccc2Cl)n[nH]1`: the fluorescence inhibition was 10.9% (inactive) and the growth inhibition came out at 11.2%.

For the compound `CC(C)CCn1c(=O)c(C(=O)NN=Cc2cccc(F)c2)c(O)c2ccccc21`, the fluorescence inhibition is 5.09% (inactive) and the growth inhibition was 2.73%.

Turning to `Cc1ccc(C=NNC(=O)CCCOc2ccc(Cl)cc2Cl)cc1[N+](=O)[O-]`, the fluorescence inhibition was 1.7% (inactive) and the growth inhibition came to 5.81%.

As for `C=C1CCN(C(C(=O)NCc2ccc(OC)cc2)C(C)C)S(=O)(=O)c2ccccc21` (configuration not stated), the fluorescence inhibition was 1.86% (inactive) and the growth inhibition amounted to 4.01%.

On to `CC(=O)OCC1OC(CC=NOCC(O)C2OC3OC(C)(C)OC3C2O)C=CC1OC(C)=O` (configuration not stated), for which the fluorescence inhibition was 9.33% (inactive) and the growth inhibition was found to be 7.61%.

For the compound `NC(=NOC(=O)c1ccc2c(c1)OCO2)c1ccc([N+](=O)[O-])cc1`, the fluorescence inhibition is 3.03% (inactive) and the growth inhibition was 4.61%.

On to `COc1cccc(C2Oc3ccc(Br)cc3C(=O)C2OC(=O)NC2CCCC2)c1` (configuration not stated), for which the fluorescence inhibition is 2.63% (inactive) and the growth inhibition came out at 0.422%.

Turning to `COCCCN1C(=O)C(=O)C(=C(O)c2ccc(C)cc2)C1c1ccccc1` (configuration not stated), the fluorescence inhibition is -3.99% (inactive) and the growth inhibition stood at -0.925%.

For `COc1cc(C=NNC(=S)NCc2ccccc2)ccc1OCC#N`, the fluorescence inhibition is 8.67% (inactive) and the growth inhibition stood at 7.58%.

In the case of `Cc1ccccc1CN1C(=O)C(C)SC1=NN=Cc1ccco1` (configuration not stated), the fluorescence inhibition was 7.25% (inactive) and the growth inhibition was found to be 1.63%.

`Cc1cc(C(=O)NN=Cc2ccc(-c3ccc([N+](=O)[O-])cc3C)o2)n[nH]1`: the fluorescence inhibition was 5.18% (inactive) and the growth inhibition turned out to be 1.96%.

On to `N#CC(=Cc1ccc(O)c(O)c1)C(=O)c1ccc(O)c(O)c1`, for which the fluorescence inhibition was -0.458% (inactive) and the growth inhibition stood at -7.09%.

Regarding `Cc1ccsc1/C=C1\SC(N2CCOCC2)=NC1=O`, the fluorescence inhibition was 59.8% (active) and the growth inhibition is 35.7%.

On to `COc1ccc(C2CC(=O)C=C(c3ccc(OC(F)(F)F)cc3)C2)cc1OC` (configuration not stated), for which the fluorescence inhibition was -7.53% (inactive) and the growth inhibition was found to be 0.871%.

Regarding `Cc1nn(-c2ccccc2)c(Cl)c1C=NNC(=O)c1cccc(S(=O)(=O)N2CCCC2)c1`, the fluorescence inhibition was 10.2% (inactive) and the growth inhibition was 5.33%.

Consider `N#Cc1ccc(OCC(=O)NN=CC2CC=CCC2)cc1` (configuration not stated), for which the fluorescence inhibition is 15.6% (inactive) and the growth inhibition is 1.47%.

Turning to `COc1ccc(C(=O)NN=C(c2ccccc2)c2ccccn2)cc1`, the fluorescence inhibition is -1.57% (inactive) and the growth inhibition turned out to be 6.08%.

`COc1ccc(N(CC(=O)NN=C(C)c2cccs2)S(=O)(=O)c2ccccc2)cc1Cl`: the fluorescence inhibition was -6% (inactive) and the growth inhibition came to -2.78%.

As for `COc1ccc(C=NNc2nc(=O)[nH]nc2C)cc1[N+](=O)[O-]`, the fluorescence inhibition was 5.04% (inactive) and the growth inhibition amounted to 5.94%.

Turning to `COc1ccc(C=NNc2c(Cl)cc(Cl)cc2Cl)cc1CN1CCOCC1`, the fluorescence inhibition was -4.05% (inactive) and the growth inhibition is 12.6%.

For the compound `O=C(CNC(=O)c1ccc2c(c1)OCCO2)NN=Cc1ccc(Cl)cc1`, the fluorescence inhibition is -0.656% (inactive) and the growth inhibition was determined as 8.25%.

Consider `Cc1c(C=NNC(=O)c2ccc(F)cc2)cnn1C`, for which the fluorescence inhibition is 2.95% (inactive) and the growth inhibition came out at 1.5%.

On to `CN1CCN(C(=O)C2=CC(c3ccccc3)CC(OCc3ccc(CO)cc3)O2)CC1` (configuration not stated), for which the fluorescence inhibition is 10.4% (inactive) and -0.342% (inactive); the growth inhibition is 12.8% and -5.24%.

On to `C=C1CCN(C(C)C(=O)NCc2ccc(OC)cc2)S(=O)(=O)c2ccccc21` (configuration not stated), for which the fluorescence inhibition is 19.8% (inactive) and the growth inhibition was 12.8%.

Regarding `CCCCN1C(N)=NCC1CCCCN` (configuration not stated), the fluorescence inhibition is 3.89% (inactive) and the growth inhibition amounted to 4.01%.

With `C[C@@]12CCC=CC1C(c1ccc(C(F)(F)F)cc1)N(Cc1ccccc1)C2=O` (some centres not stated), the fluorescence inhibition is 11.1% (inactive) and the growth inhibition stood at 10.9%.

As to `COC(=O)C1=C(C)N(Cc2ccccc2)C(=NCc2ccco2)NC1c1cccc(F)c1` (configuration not stated), the fluorescence inhibition is -3.36% (inactive) and the growth inhibition came to 4.01%.
